Tests used:
Experiment in all cases: log2 ratio of Biotin-Ahx-Ub-VS probe labelling (fragment/DMSO); higher = less target engagement (more negative = stronger competition), active = hit call of the paper (q ≤ 0.05, log2 ratio ≤ -1)
Conditions in all cases: compound concentration: 200 uM; treatment time: 3 h
[1] = molecular target: USP34 (UniProt Q70CQ2)
How it was run: (§1)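 HEK293T lysate (495 µg per sample, in Tris/CHAPS/IGEPAL buffer with protease inhibitors) was treated in triplicate with fragment at 200 µM or with DMSO for 3 h. It was then treated with Biotin-Ahx-Ub-VS (0.5 µM final) for 1 h. Labelled DUBs were NeutrAvidin-enriched, digested with LysC and trypsin, and run by diaPASEF LC-MS/MS. Spectronaut label-free quantities were global-median-normalised. Values are average log2 ratios fragment/DMSO by unpaired t-test, using proteins with ≥2 unique peptides.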

[2] = molecular target: T1, USP36 (UniProt Q9P275)
T1 sequence (whole entry): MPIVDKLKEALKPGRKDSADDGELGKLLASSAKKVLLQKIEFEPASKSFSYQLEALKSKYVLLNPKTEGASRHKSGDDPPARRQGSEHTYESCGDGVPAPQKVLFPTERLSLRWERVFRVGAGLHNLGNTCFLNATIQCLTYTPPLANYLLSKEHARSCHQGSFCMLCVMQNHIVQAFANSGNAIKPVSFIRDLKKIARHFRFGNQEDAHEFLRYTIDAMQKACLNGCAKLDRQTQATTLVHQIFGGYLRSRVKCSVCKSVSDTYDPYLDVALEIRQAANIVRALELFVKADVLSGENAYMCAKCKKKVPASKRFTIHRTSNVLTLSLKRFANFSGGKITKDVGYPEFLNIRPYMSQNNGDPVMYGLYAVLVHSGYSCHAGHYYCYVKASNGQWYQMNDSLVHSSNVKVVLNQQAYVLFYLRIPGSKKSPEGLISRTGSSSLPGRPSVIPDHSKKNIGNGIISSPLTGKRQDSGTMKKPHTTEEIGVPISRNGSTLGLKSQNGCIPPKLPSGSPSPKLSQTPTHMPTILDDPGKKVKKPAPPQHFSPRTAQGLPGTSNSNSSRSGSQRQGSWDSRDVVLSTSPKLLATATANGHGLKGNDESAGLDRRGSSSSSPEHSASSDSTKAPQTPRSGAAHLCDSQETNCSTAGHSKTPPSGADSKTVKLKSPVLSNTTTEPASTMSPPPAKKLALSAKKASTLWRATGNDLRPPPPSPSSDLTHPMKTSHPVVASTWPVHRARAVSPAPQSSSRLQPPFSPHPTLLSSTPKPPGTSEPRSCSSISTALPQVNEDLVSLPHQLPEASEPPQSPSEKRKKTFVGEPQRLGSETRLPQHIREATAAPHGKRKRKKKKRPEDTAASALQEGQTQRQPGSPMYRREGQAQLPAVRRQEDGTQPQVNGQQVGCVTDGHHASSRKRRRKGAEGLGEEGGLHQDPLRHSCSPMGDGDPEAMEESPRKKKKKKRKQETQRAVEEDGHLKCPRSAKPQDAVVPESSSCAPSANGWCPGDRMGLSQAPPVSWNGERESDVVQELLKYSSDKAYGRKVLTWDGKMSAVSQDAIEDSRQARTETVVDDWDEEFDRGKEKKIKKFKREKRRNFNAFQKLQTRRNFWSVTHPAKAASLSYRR
How it was run: as §1

[3] = molecular target: T2, USP38 (UniProt Q8NB14)
T2 sequence (whole entry): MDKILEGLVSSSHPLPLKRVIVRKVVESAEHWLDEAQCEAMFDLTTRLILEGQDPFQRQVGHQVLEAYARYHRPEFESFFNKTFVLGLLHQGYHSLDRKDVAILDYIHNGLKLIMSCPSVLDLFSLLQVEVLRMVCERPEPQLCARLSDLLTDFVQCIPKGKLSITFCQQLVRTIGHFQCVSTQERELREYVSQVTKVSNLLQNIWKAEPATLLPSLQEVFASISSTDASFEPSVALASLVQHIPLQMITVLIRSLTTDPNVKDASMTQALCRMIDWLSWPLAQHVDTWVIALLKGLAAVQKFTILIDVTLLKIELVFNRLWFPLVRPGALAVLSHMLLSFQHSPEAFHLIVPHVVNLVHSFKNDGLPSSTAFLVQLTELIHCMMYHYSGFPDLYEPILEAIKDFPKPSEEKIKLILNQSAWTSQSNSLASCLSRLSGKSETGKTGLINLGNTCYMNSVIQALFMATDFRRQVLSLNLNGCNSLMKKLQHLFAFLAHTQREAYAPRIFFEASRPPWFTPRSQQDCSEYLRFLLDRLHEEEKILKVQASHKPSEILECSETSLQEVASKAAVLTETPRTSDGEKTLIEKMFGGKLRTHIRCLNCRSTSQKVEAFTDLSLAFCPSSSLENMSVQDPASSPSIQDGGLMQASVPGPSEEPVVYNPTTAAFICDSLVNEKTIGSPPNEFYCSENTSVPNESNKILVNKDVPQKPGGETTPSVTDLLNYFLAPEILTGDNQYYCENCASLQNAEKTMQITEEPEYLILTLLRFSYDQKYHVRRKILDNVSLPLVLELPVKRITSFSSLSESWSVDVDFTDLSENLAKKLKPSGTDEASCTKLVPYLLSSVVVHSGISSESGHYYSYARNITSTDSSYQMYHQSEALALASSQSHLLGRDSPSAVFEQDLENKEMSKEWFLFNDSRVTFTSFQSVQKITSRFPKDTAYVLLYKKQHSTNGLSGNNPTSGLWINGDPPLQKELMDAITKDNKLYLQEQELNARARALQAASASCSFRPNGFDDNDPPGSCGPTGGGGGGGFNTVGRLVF
How it was run: as §1

[4] = molecular target: T3, USP39 (UniProt Q53GS9)
T3 sequence (whole entry): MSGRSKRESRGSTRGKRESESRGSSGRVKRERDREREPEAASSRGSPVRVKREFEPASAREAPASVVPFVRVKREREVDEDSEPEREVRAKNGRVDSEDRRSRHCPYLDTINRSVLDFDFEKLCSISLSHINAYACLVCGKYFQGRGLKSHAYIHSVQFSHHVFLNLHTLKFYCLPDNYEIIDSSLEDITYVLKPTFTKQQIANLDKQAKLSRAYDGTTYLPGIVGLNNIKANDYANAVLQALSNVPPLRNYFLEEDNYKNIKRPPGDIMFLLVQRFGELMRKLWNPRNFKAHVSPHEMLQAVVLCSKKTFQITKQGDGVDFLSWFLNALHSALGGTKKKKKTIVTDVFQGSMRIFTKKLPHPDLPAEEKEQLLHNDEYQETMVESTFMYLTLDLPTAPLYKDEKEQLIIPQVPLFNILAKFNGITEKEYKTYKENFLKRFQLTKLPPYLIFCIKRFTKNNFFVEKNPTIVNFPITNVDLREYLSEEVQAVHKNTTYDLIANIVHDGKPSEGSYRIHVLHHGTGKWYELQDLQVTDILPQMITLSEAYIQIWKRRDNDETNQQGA
How it was run: as §1

[5] = molecular target: T4, USP4 (UniProt Q13107)
T4 sequence (whole entry): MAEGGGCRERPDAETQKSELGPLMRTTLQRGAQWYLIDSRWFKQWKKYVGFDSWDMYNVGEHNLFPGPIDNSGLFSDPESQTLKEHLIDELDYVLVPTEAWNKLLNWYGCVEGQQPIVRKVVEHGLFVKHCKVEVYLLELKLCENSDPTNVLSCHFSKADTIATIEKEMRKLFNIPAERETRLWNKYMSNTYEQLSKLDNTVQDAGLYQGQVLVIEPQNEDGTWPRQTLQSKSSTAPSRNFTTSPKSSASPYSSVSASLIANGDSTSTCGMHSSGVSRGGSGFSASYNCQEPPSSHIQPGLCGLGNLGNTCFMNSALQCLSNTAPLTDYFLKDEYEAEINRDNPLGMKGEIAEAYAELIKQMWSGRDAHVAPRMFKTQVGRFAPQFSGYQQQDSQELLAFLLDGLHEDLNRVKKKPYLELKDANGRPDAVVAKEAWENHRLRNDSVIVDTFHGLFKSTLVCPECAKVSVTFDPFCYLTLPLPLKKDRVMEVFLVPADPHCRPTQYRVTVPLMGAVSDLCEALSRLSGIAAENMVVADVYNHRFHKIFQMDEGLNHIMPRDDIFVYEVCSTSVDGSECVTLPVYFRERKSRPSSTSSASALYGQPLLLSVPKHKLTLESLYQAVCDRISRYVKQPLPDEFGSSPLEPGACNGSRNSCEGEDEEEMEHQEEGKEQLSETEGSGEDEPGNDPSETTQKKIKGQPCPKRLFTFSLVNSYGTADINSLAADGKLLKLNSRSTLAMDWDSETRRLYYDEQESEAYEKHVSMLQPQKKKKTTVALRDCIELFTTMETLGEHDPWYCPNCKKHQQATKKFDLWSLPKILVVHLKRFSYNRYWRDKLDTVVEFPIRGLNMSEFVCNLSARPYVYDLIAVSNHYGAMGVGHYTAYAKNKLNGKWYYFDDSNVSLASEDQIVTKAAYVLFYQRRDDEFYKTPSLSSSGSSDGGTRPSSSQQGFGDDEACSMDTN
How it was run: as §1

Measured: log2 ratio of Biotin-Ahx-Ub-VS probe labelling

Chain of USP34 (Q70CQ2 whole entry, the tested form may be a part): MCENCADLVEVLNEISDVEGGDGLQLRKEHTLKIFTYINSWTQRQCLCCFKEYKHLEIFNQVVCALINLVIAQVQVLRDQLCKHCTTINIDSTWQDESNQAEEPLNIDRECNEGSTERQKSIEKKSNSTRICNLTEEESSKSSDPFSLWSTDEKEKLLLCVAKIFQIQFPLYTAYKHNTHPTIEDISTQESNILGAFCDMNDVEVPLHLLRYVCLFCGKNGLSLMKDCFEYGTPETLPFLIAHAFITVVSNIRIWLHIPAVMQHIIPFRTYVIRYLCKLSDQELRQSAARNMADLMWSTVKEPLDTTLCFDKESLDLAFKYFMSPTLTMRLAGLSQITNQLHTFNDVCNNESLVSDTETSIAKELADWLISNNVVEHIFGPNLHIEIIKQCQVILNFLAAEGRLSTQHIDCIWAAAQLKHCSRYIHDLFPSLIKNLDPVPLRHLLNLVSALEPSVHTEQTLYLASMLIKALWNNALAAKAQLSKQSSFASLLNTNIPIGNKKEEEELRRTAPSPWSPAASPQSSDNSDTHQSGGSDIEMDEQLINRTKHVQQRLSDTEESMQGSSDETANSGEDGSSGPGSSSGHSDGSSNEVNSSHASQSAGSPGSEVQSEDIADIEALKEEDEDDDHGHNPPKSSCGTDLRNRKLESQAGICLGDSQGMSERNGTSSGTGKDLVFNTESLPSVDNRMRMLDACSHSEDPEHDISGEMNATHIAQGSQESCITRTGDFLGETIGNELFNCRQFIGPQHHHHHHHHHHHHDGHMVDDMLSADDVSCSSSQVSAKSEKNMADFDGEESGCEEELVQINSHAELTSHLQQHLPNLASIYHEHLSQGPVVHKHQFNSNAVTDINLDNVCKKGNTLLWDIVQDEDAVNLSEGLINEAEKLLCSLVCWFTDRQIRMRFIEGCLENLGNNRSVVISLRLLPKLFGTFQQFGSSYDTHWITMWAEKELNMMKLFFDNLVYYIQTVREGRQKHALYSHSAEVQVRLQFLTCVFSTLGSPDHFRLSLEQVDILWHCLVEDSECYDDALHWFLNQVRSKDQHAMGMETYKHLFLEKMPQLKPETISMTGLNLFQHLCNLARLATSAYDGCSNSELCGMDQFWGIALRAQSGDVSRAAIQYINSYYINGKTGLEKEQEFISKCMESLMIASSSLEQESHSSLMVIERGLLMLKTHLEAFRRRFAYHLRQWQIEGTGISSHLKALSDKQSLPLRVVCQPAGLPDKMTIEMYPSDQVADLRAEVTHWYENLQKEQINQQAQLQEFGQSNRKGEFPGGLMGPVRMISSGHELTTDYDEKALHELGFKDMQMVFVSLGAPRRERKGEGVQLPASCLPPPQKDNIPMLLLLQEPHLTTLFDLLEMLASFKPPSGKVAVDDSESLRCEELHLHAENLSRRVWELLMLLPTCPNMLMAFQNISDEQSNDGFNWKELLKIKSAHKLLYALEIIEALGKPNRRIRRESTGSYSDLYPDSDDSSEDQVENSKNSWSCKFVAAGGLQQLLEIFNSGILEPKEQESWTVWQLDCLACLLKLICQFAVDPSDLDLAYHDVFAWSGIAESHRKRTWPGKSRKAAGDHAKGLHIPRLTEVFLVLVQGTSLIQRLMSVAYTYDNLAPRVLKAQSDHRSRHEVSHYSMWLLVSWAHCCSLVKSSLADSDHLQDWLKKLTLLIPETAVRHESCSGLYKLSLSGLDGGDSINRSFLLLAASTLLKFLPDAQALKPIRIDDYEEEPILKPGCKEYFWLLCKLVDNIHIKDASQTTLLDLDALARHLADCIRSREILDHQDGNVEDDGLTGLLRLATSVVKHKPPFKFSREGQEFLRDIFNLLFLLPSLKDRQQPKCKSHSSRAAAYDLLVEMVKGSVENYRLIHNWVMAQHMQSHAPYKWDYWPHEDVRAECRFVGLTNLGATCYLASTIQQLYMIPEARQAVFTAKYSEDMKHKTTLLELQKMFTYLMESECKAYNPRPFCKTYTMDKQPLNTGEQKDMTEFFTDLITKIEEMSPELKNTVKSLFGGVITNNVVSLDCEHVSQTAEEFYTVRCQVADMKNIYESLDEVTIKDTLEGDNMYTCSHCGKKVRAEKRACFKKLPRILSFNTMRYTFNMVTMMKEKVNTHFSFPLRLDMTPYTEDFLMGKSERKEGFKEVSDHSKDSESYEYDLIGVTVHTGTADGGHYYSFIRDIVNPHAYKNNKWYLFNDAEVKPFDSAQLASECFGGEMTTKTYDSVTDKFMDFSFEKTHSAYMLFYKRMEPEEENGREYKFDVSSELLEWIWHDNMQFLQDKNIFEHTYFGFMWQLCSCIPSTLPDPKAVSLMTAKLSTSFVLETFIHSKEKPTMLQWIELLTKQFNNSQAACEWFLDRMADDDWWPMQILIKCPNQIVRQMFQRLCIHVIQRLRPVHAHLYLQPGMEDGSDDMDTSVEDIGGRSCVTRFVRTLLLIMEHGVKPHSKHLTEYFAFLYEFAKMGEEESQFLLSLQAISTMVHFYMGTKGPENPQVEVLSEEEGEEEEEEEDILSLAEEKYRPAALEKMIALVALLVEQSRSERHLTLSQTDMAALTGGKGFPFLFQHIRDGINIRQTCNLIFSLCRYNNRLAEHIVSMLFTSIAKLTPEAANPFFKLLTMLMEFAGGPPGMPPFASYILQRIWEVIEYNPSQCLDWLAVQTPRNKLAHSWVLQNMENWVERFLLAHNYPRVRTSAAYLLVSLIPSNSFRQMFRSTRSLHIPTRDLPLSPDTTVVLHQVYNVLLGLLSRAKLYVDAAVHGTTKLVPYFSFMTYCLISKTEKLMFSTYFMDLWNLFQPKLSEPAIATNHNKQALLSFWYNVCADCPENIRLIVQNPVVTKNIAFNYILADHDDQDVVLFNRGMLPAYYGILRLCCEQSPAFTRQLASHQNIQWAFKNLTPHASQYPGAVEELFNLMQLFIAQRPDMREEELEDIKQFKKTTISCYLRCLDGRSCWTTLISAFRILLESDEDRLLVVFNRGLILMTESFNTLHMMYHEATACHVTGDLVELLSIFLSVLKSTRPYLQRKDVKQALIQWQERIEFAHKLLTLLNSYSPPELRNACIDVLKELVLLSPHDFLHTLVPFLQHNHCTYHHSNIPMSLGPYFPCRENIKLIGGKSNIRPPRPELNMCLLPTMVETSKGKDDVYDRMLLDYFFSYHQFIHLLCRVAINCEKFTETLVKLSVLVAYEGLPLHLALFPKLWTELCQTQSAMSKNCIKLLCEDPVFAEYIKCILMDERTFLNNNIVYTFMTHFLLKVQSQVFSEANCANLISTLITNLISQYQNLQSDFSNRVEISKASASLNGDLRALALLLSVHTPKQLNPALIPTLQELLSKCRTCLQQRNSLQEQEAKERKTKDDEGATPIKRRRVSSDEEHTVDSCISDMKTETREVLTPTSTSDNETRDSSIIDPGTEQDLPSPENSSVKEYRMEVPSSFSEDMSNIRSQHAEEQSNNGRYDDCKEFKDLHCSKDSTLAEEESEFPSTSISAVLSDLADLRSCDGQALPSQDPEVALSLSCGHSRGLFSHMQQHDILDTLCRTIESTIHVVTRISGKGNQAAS

O=C(CCl)N[C@H]1CCS(=O)(=O)c2ccccc21
inactive: [1] -0.277 | [2] -0.115 | [3] -0.13 | [4] -0.176 | [5] -0.212

From the supplement of paper PMC11732987, “Enantioselective OTUD7B fragment discovery through chemoproteomics screening and high-throughput optimisation” (Communications Chemistry, 2025)
